Most compounds without a hit are left out; they make up all but 5.7% or so of the library.
ssDAF-12 act = S. stercoralis DAF-12 nuclear receptor activators, primary screen, cell-based, luminescence, HEK293, GRIP1 co-expression, lit1-tk-luc | HEK293 ssDAF-12/GRIP1 lit1-tk-luc reporter; % of 3 µM dafachronic acid response | AID 652126, 2013 | activation, % at 6.8 µM | Nuclear hormone receptor DAF-12 (Strongyloides stercoralis) | 370,000 tested, 1% active;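 active = activation above the mean over all tested compounds plus 3 SD, cut at about 0.9% in these data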
hgDAF-12 ag = H. glycines DAF-12 receptor agonists, primary screen, cell-based, luminescence, HEK293, GAL4 fusion, UAS-luciferase; activation, % at 6.8 µM; HEK293 GAL4-hgDAF12 UAS-luciferase reporter, agonist luminescence; normalized to butyrate control; AID 687014, 2013; 370,000 tested, 1.8% active; Nuclear hormone receptor DAF-12 (Heterodera glycines), GAL4 fusion;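 active = activation above a cutoff set at the mean of all screened compounds plus 3 SD, cut at about 10% in these data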
hcDAF-12 act = H. contortus DAF-12 nuclear receptor activators, primary screen, cell-based, luminescence, HEK293, lit1-tk-luc reporter. HEK293 hcDAF-12 lit1-tk-luc reporter; 0% DMSO, 100% Δ7-dafachronic acid. activation, % at 6.8 µM. 370,000 tested, 1.4% active. AID 652067, 2013;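 active = activation above the mean of all tested compounds plus 3 SD, cut at about 5.5% in these data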
DAX1 inh-1 = DAX1 (NR0B1) inhibitors, primary screen, cell-based, HEK293, Gal4-DAX1, luciferase luminescence; inhibition, % at 6.75 µM; HEK293 Gal4-DAX1 luciferase reporter; Nuclear receptor subfamily 0 group B member 1 (Homo sapiens), P51843; AID 504766, 2011; 340,000 tested, 0.99% active;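 active = inhibition above the mean over all tested compounds plus 3 SD, cut at about 4.2% in these data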;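 note: inhibition shows as a rise in luminescence from relieved DAX1 repression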
Target sequence (P51843 207-470 limits assumed): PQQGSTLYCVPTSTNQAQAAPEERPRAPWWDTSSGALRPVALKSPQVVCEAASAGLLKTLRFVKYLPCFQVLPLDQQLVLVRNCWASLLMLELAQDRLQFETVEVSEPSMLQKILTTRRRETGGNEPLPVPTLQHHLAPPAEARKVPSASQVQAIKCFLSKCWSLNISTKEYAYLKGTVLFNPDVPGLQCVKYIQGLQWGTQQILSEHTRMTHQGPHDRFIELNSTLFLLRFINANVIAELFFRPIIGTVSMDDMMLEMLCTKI
AHR activator = AHR activators, primary screen, cell-based, luminescence, luciferase reporter, human | 320,000 tested, 2.5% active | activation, % at 5 µM | AHR-responsive luciferase reporter cells; in the data active = activation above about 47%
DAX1 inh-2 = DAX1 (NR0B1) inhibitors on StAR promoter, primary screen, cell-based, luminescence, SF-1 (NR5A1), full-length DAX-1 | HEK293T StAR-luciferase reporter, SF-1/DAX-1 repression relief | inhibition, % at 6.8 µM | 370,000 tested, 1.1% active | AID 652010, 2013;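 active = inhibition above the mean over all tested compounds plus 3 SD, cut at about 3.6% in these data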;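 note: higher inhibition means more luminescence from relief of DAX-1 repression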
DAX1 inh confirm = DAX1 (NR0B1) inhibitors relieving SF-1 repression, confirmation, cell-based, luminescence, HEK293T, full-length DAX-1, SF-1 activated StAR promoter; 2,400 tested, 87% active; shares compounds with DAX1 inh-2; HEK293T StAR-promoter luciferase reporter, SF-1/DAX-1 repression; inhibition, % at 6.8 µM;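 active = inhibition above the average of every tested compound plus 3 SD, cut at about 3.8% in these data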
SF1 AF2mut Luc = StAR reporter signal changes without DAX1, counter-screen for DAX1 inhibitor project, cell-based, luminescence, AF-2 mutant SF-1, transactivation; AID 652136, 2013; HEK293 StAR-luciferase, SF-1 AF2 mutant; inhibition, % at 6.8 µM; 2,400 tested, 78% active; shares compounds with DAX1 inh-2;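 active = inhibition above the mean of all tested compounds plus 3 SD, cut at about 3% in these data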
Each line names hits and unclear results; the compound was inactive in the other large screens (follow-up assays come after a bar, where shown).

Cc1nnc(-c2ccccc2)o1	none
CCCn1cc(CCC(=O)Nc2ccc(Oc3cccnc3)cc2)c2ccccc21	none (no result: DAX1 inh-1, AHR activator)
O=C(Nc1ccc2c(c1)nc1n2CCSC1)c1ccccc1	hgDAF-12 ag 12, DAX1 inh-2 5.9 | DAX1 inh confirm 13 | SF1 AF2mut Luc 8.6
Cc1cc(-c2n[nH]c(=S)n2N=Cc2ccc(O)cc2)n[nH]1	none (no result: DAX1 inh-1, AHR activator)
COc1ccc(C=NNC(=O)CCCC(=O)NN=Cc2ccc(OC)c(OC)c2)cc1OC	none (no result: AHR activator)
CCCOC1CCCN(C(=O)c2cc(COc3c(F)cccc3F)on2)C1 (stereo unspecified)	DAX1 inh-2 4.5 | DAX1 inh confirm 4.4 | SF1 AF2mut Luc 5.5
CCOC(=O)CC[C@@H]1CC[C@]2(CCCN(C(=O)C(C)(C)C)C2)O1	none (no result: DAX1 inh-1, AHR activator)
Cc1ccsc1/C=C1/SC(N2CCOCC2)=NC1=O	none (no result: ssDAF-12 act, hgDAF-12 ag, hcDAF-12 act, DAX1 inh-1, DAX1 inh-2)
Cc1ccc(C(=O)NC2CCc3ccccc3C2=O)cc1 (stereo unspecified)	hgDAF-12 ag 13, DAX1 inh-2 5.5 | DAX1 inh confirm 4.6 | SF1 AF2mut Luc 3.3
Cc1ccsc1/C=N/NC(=O)c1ccc(-n2cccc2)cc1	none
C/C(=N\NC(=O)c1nn(C)c(C)c1Br)c1ccc(NC(=O)C2CCCC2)cc1	hgDAF-12 ag 12, DAX1 inh-2 8.9 (no result: AHR activator) | DAX1 inh confirm inactive | SF1 AF2mut Luc inactive
O=C(Nc1ccc(CN2CCOCC2)cc1)c1cc2ccccn2n1	DAX1 inh-2 6.2 | DAX1 inh confirm 9.8 | SF1 AF2mut Luc 3.0
O=C1CC2c3cc(-c4cc5ccccc5o4)ccc3CCN2C(=O)CN1Cc1ccccc1 (stereo unspecified)	none (no result: DAX1 inh-1, AHR activator)
Cc1ccc(S(=O)(=O)N(Cc2ccccc2F)C(=O)N2CCN(C)CC2)cc1	DAX1 inh-2 5.0 | DAX1 inh confirm inactive | SF1 AF2mut Luc inactive
Cc1ccc2nsnc2c1NC(=O)c1cccc([N+](=O)[O-])c1	none (no result: ssDAF-12 act, hgDAF-12 ag, hcDAF-12 act, DAX1 inh-1, DAX1 inh-2)
c1ccc(OCCSc2nnnn2C2CCCCC2)cc1	hgDAF-12 ag 13, DAX1 inh-2 4.5 | DAX1 inh confirm 11 | SF1 AF2mut Luc 8.3
CC(=O)c1cccc(Nc2cc(C)nc3ccc(C)cc23)c1	none
COCCCNc1ccn2nc(-c3ccccc3)cc2n1	ssDAF-12 act 1.0, hcDAF-12 act 6.3, DAX1 inh-2 6.5 (no result: DAX1 inh-1, AHR activator) | DAX1 inh confirm 15 | SF1 AF2mut Luc 5.0
C=CCSc1nnc(NC(=O)C2=COCCO2)s1	hcDAF-12 act 5.7, DAX1 inh-2 6.8 | DAX1 inh confirm 7.1 | SF1 AF2mut Luc 6.6
Fc1ccc(-n2nnc(-c3ccccc3Cl)n2)cc1	none
COc1ccc(NC(=O)CN2C(=O)NC3(CCCC3)C2=O)cc1OC	none
Cc1ccc2nc(N(CCN(C)C)C(=O)c3ccc4c(c3)OCCO4)sc2c1	none
CN(C)S(=O)(=O)c1ccc(C(=O)NCC2(N3CCCCC3)CCCCC2)cc1	DAX1 inh-2 6.0 | DAX1 inh confirm 8.5 | SF1 AF2mut Luc 3.3
Cc1cc2nc3c(=O)n(CCc4ccccc4)c(=O)[nH]c3nc2cc1N	none
N#Cc1c(NC(=O)c2ccco2)sc2c1CCC2	hgDAF-12 ag 11, DAX1 inh-2 9.4 | DAX1 inh confirm 9.1 | SF1 AF2mut Luc 3.7
Cc1ccc(/C=N/NC(=O)C(=O)N/N=C/c2ccc(C)o2)o1	none
COc1ccc(C(=O)O/N=C2\CCS(=O)(=O)c3sccc32)cc1	none
CCN(CC)S(=O)(=O)c1ccc(NC(=O)c2nc3nc(C)cc(C)n3n2)cc1	none (no result: DAX1 inh-1)
N/C(=N\OC(=O)c1ccoc1)c1ccc(Br)cc1	DAX1 inh-2 9.5 | DAX1 inh confirm 11 | SF1 AF2mut Luc 6.9
COc1cc(SC)ccc1C(=O)NNC(=O)c1cc(C)oc1C	hgDAF-12 ag 13, DAX1 inh-2 12 | DAX1 inh confirm 6.9 | SF1 AF2mut Luc 5.0
O=C(NCCc1ccccc1)C1=COCCO1	DAX1 inh-2 7.8 | DAX1 inh confirm 8.7 | SF1 AF2mut Luc 6.5
O=C(Nc1nnc(SCc2ccccc2F)s1)C1=COCCO1	DAX1 inh-2 5.8 | DAX1 inh confirm 6.4 | SF1 AF2mut Luc inactive
COc1cc2c(c(OC)c1OC)-c1ccc(NC(=O)c3ccc(F)cc3)c(=O)cc1[C@@H](NC(C)=O)CC2	none
O=C(Nc1ccc(Cl)cc1Cl)c1ccc2c(=O)n3c(nc2c1)CCC3	DAX1 inh-2 8.7 | DAX1 inh confirm 11 | SF1 AF2mut Luc 7.5
O=C1c2ccccc2C(=O)N1CCOc1ccccc1Cl	DAX1 inh-2 8.0 | DAX1 inh confirm 3.8 | SF1 AF2mut Luc 4.3
CSCCC(NC(=O)/C(=C/c1ccco1)NC(=O)c1ccc(Br)o1)C(=O)O (stereo unspecified)	none
Cc1ccc2nc(-c3ccc(Cl)cc3)c(Cc3ccccc3C(F)(F)F)n2c1	hgDAF-12 ag 12, DAX1 inh-2 7.7 (no result: DAX1 inh-1, AHR activator) | DAX1 inh confirm 3.7 | SF1 AF2mut Luc 3.7
CCCCC(=O)N1CCN(c2nc3ccc(F)cc3s2)CC1	DAX1 inh-2 5.2 | DAX1 inh confirm inactive | SF1 AF2mut Luc 3.8
CCN1CCN(c2ccc(NC(=O)c3ccc4c(c3)OCCO4)cc2C)CC1	hgDAF-12 ag 11, DAX1 inh-2 7.9 (no result: AHR activator) | DAX1 inh confirm 11 | SF1 AF2mut Luc 5.2
Cc1c(C(=O)Nc2ccc(S(=O)(=O)N(C)C3CCN(C)CC3)cc2)oc2c(Cl)cccc12	none
O=C(CCCc1ccccc1)Nc1nccs1	none
Cc1c(C(=O)Nc2ccccn2)sc2nc3n(c(=O)c12)CCC3	DAX1 inh-2 8.8 | DAX1 inh confirm 9.8 | SF1 AF2mut Luc 6.1
CNC(=O)c1ccc(CNC(=O)OCc2ccccc2)cc1	none
